A selection: hits, their analogues and other compounds. The true share with any hit is near 9.4%.
Rab9 promoter act = Rab9 promoter activation; Potency, µM (doses to about 9.22 µM), most hits filed as activators; actives 2.8% (n = 320,000); Huh7 Rab9 promoter-luciferase reporter, luminescence, 24 h; AID 485297; further: nearly all actives have a fitted effect of over 60% in size
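Rab9 promoter-driven luciferase in stably transfected Huh7 cells; 1500 cells/well rested 2 h, exposed to compound in DMSO for 24 h at 37 °C, 5% CO2. Luminescence read 10 min after adding luciferase reagent at ambient temperature.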
ELG1 repair inh = blocks ELG1-dependent DNA repair in HEK293T cells; Potency, µM (doses to about 46.1 µM), usual class: inhibitors; AID 504467; HEK293T ELG1-luciferase reporter, luminescence, 16 h; DNA damage induced by 5-fluorouridine; actives 2.3% (n = 330,000); further: nearly all actives have a fitted effect of over 55% in size
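Cells (2,000 per well) received 5-fluorouridine plus test compound or DMSO and were incubated 16 hr at 37 °C, 5% CO2. Luciferase activity was read by luminescence 30 min after ONE-Glo addition; signal suppression marked inhibition of damage-induced ELG1 function.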
FLuc counter = inhibits or activates purified firefly luciferase, miR-21 counter-screen. P08659. AID 588342. Potency, µM (titrated, usually from 57.5 µM), usual class: inhibitors. actives 6.9% (n = 360,000). purified FLuc, Km substrates, luminescence inhibition; further: nearly all actives have a fitted effect of over 55% in size
Target sequence (P08659 whole entry, looked up): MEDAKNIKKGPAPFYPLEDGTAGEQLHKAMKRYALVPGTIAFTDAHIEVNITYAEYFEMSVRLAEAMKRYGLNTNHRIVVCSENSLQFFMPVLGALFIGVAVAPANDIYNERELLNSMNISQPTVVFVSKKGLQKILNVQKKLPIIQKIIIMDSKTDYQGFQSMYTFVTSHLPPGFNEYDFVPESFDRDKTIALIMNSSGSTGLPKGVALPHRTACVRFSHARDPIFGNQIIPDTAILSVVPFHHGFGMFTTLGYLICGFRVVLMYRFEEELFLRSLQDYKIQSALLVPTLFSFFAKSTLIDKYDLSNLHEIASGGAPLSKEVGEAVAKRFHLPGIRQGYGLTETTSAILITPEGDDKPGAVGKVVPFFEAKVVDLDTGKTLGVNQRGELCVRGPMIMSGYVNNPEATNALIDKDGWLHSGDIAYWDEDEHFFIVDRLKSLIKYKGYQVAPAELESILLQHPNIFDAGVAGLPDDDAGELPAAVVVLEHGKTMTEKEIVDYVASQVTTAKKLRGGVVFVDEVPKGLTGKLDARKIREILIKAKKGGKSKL
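Biochemical qHTS of compounds, final roughly 60 µM downward over six points, against 10 nM purified firefly luciferase using Km concentrations of substrates (10 uM D-luciferin, 10 uM ATP) in Tris acetate pH 7.5 buffer; luminescence output.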
NPC1 promoter act = activators of NPC1 promoter; Huh7 NPC1 promoter luciferase reporter, 24 h; Potency, µM (top dose mostly 9.22 µM), usual class: activators; actives 2.4% (n = 320,000); AID 485313; further: nearly all actives have a fitted effect of over 60% in size
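Luciferase expression driven by the NPC1 promoter was measured in stably transfected Huh7 cells after a 24 h compound incubation, using a luciferase reagent and a luminescence read.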
SMN2 splice up = SMN2 splice variant enhancement; actives 2.8% (n = 210,000); HEK293 SMN2-luciferase splicing reporter, luminescence, 30-36 h; Potency, µM (titrated, usually from 46.1 µM), actives largely listed as activators; further: nearly all actives have a fitted effect of over 55% in size
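HEK293 cells carry an SMN2 minigene-luciferase reporter in which exon 7 inclusion puts luciferase in frame. Cells were seeded at 2000 cells/well, attached for 10-12 hours, then exposed to compounds for 30-36 hours at 37C before ONE-Glo luminescence.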
ELG1 genotox = inducers of genotoxicity in HEK293T ELG1-luciferase cells; HEK293T ELG1-luciferase reporter, luminescence, 16 h; Potency, µM (top dose mostly 46 µM), actives largely listed as activators; actives 1.3% (n = 330,000); AID 504466; further: nearly all actives have a fitted effect of over 60% in size
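Genotoxicity was scored as increased ELG1-luciferase reporter signal, measured by ONE-Glo luminescence (30 min, room temperature). Compound or vehicle exposure of the HEK293T reporter cells lasted 16 hr at 37°C.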
Hits are given with their value. The call rests on the fitted dose curve; in most records, active means well fitted curve in the direction sought with a large enough effect; inconclusive means small, poorly fitted or top-dose-only effect, or another doubt; inactive means no such curve, though single readings can be large; an effect the other way counts as inactive or inconclusive.

For Cc1ccc(-n2nc3c(n2)/C(=N/O)CC/C3=N\O)cc1 the results were Rab9 promoter act 3.16µM, ELG1 repair inh inconclusive, FLuc counter 9.53µM, NPC1 promoter act inconclusive, SMN2 splice up 12.6µM and ELG1 genotox inconclusive.
`Clc1ccccc1OCCCOc1cccc2cccnc12` gave Rab9 promoter act inconclusive, ELG1 repair inh inconclusive, FLuc counter 7.6µM, NPC1 promoter act inconclusive and ELG1 genotox inconclusive.
COC(=O)C(C(=O)OC)c1ccc(NC(=O)c2cccc(Cl)c2)cc1 was read as Rab9 promoter act inconclusive, ELG1 repair inh inconclusive, FLuc counter inactive, NPC1 promoter act inconclusive, SMN2 splice up inconclusive and ELG1 genotox inactive.
Screening Cc1cccc(NC(=O)/C(C#N)=C/c2ccccc2O)n1 returned Rab9 promoter act 4µM, ELG1 repair inh inconclusive, FLuc counter 0.6µM, NPC1 promoter act 3.5µM and ELG1 genotox 16µM.
OC(COc1ccccc1)CN1CCOCC1 (stereo not drawn) was read as Rab9 promoter act inactive, ELG1 repair inh inactive, FLuc counter inactive, NPC1 promoter act inactive, SMN2 splice up inactive and ELG1 genotox inactive.
For CCCS(=O)(=O)N1CC(=O)N(c2cc(C)cc(C)c2)C(C)(C(=O)NC2CCCCCC2)C1 (stereo not drawn) the results were FLuc counter inactive.
Clc1cccc(-n2ncc3c(NC4CCCCC4)ncnc32)c1 was read as FLuc counter 4.8µM.
Screening COC(=O)c1c(NC(=O)c2cccs2)sc2c1CCC(C)C2 (stereo not drawn) returned Rab9 promoter act inconclusive, ELG1 repair inh inconclusive, FLuc counter 10.7µM, NPC1 promoter act inconclusive, SMN2 splice up inactive and ELG1 genotox inactive.
Screening COc1n[nH]c(C(=O)NCc2ccccc2)c1[N+](=O)[O-] returned Rab9 promoter act inactive, ELG1 repair inh inactive, FLuc counter inconclusive, NPC1 promoter act inactive, SMN2 splice up inactive and ELG1 genotox inactive.
COc1ccc2nc(N/C(N)=N/C(=S)Nc3c(C)cccc3C)nc(C)c2c1 was read as Rab9 promoter act inactive, ELG1 repair inh inactive, FLuc counter inactive, NPC1 promoter act inactive, SMN2 splice up inactive and ELG1 genotox inactive.
Screening COc1ccc2[nH]c(=O)c(CN(Cc3cccs3)S(=O)(=O)c3cccc4nsnc34)cc2c1 returned Rab9 promoter act inactive, ELG1 repair inh 1.3µM, FLuc counter inactive, NPC1 promoter act inactive, SMN2 splice up inactive and ELG1 genotox inactive.
For COc1ccc(C(C(=O)NCc2ccccc2)N(Cc2ccco2)C(=O)c2snc(C(N)=O)c2N)cc1OC (stereo not drawn) the results were Rab9 promoter act inactive, ELG1 repair inh 15µM, FLuc counter inactive, NPC1 promoter act inactive and ELG1 genotox inactive.
`Cc1ccc(C(=O)/C=C/c2ccc3c(c2)OCO3)o1` gave Rab9 promoter act inactive, ELG1 repair inh inconclusive, FLuc counter 2.4µM, NPC1 promoter act inactive, SMN2 splice up inactive and ELG1 genotox inactive.
Screening CCOc1cc(/C=C/c2ccc3cccc([N+](=O)[O-])c3n2)cc(Cl)c1O returned Rab9 promoter act inactive, ELG1 repair inh 8.2µM, FLuc counter inactive, NPC1 promoter act inactive, SMN2 splice up inactive and ELG1 genotox inactive.
For CC(=O)c1ccc(OCc2cc(C(=O)N3CCC(Oc4ccccc4C)CC3)no2)cc1 the results were Rab9 promoter act inconclusive, ELG1 repair inh inconclusive, FLuc counter 19µM, NPC1 promoter act inconclusive and ELG1 genotox inactive.
For Cc1cccc2cc(/C=N/Nc3ccc(C(=O)O)cc3)c(Cl)nc12 the results were Rab9 promoter act 0.4µM, ELG1 repair inh inconclusive, FLuc counter 0.67µM, NPC1 promoter act 0.4µM and ELG1 genotox 5.2µM.
Screening CC(C(=O)Nc1ccc(C(=O)O)cc1)N1C(=O)c2ccccc2C1=O (stereo not drawn) returned Rab9 promoter act inactive, ELG1 repair inh inactive, FLuc counter inactive, NPC1 promoter act inactive, SMN2 splice up inactive and ELG1 genotox inactive.
`CC(=O)Nc1ccc2nc(C3CC3)n(Cc3ccc(Cl)cc3)c(=O)c2c1` gave Rab9 promoter act 3.5µM, ELG1 repair inh inconclusive, FLuc counter 21µM, NPC1 promoter act 3.5µM, SMN2 splice up 10µM and ELG1 genotox inconclusive.
Cn1c(=O)c2c(nc(NCc3ccc4c(c3)OCO4)n2Cc2ccccc2)n(C)c1=O was read as Rab9 promoter act inactive, ELG1 repair inh 16µM, FLuc counter inactive, NPC1 promoter act inactive, SMN2 splice up inactive and ELG1 genotox inactive.

From PubChem BioAssay
